The record followed here is the supplement of paper PMC4840960.

Structures can show the parent of a compound that is named as a salt.

The subject of this test is E18 rat cortical neuron-glia co-culture. Kind of test: myelination (MBP fiber length per Olig2+ nucleus), % of 1 µM DAPT response (DMSO = 0) (% of DAPT); higher = more myelination, active = 50 or more. The conditions noted are these: 1 µM; treatment time: 8 days (DIV5-DIV13). Summed up:
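Rat cortical co-cultures from E18 tissue were dissociated with papain and plated at 20,000 cells/well on 96-well plates coated with poly-d-lysine/laminin. From DIV5 to DIV13, library compounds were added at 1 or 5 µM in myelination medium. After fixation in 4 % paraformaldehyde, cultures were immunostained for MBP and Olig2 and counterstained with DAPI, and four 10X fields were analysed in each of duplicate wells. The myelination value is the length of continuous straight MBP fibers per Olig2+ nucleus, normalised so that 0.1 % DMSO is 0 and a 1 µM positive control is 100.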
Consider `NC(=O)N1c2ccccc2C=Cc2ccccc21` [Carbamazepine], for which the myelination is 2.28 (inactive).

As to `CCOC(=O)[C@H](CCc1ccccc1)N[C@H]1CCc2ccccc2N(CC(=O)O)C1=O` [Benazepril], the myelination is -15.3 (inactive).

For `C[C@H]1C[C@@H]2[C@H]([C@@H](O)C[C@@]3(C)[C@H]2CC[C@]3(O)C(=O)CO)[C@@]2(C)C=CC(=O)C=C12` [Methylprednisolone], the myelination is -0.665 (inactive).

As for `CC(=O)[C@H]1CC[C@H]2[C@@H]3CCC4=CC(=O)CC[C@]4(C)[C@H]3CC[C@]12C` [Progesterone], the myelination is -31.5 (inactive).

With `O=C(c1ccc(OCCN2CCCCC2)cc1)c1c(-c2ccc(O)cc2)sc2cc(O)ccc12` [Raloxifene], the myelination is -12.3 (inactive).

For the compound `CNCCC(Oc1ccc(C(F)(F)F)cc1)c1ccccc1` (centres undefined) [Fluoxetine hydrochloride], the myelination was -1.16 (inactive).

As for `CN(C)CCOC(C)(c1ccccc1)c1ccccn1` (centres undefined) [Doxylamine], the myelination is -13.6 (inactive).

On to `CCOC(=O)O[C@]1(C(=O)OCCl)CC[C@H]2[C@@H]3CCC4=CC(=O)C=C[C@]4(C)[C@H]3[C@@H](O)C[C@@]21C` [Loteprednol etabonate], for which the myelination was -14.2 (inactive).

Take `CC(=O)OCC(=O)[C@@]12OC(C)(C)O[C@@H]1C[C@H]1[C@@H]3C[C@H](F)C4=CC(=O)C=C[C@]4(C)[C@@]3(F)[C@@H](O)C[C@@]12C` [Fluocinonide]: the myelination was -38 (inactive).

`CCCN[C@H]1CCc2nc(N)sc2C1` [Pramipexole]: the myelination was -6.49 (inactive).

Regarding `CC(CCc1ccccc1)NCC(O)c1ccc(O)c(C(N)=O)c1` (centres undefined) [Labetalol], the myelination was -16.1 (inactive).

Turning to `CC(C)NCC(O)COc1cccc2[nH]ccc12` (centres undefined) [Pindolol], the myelination was -3.4 (inactive).

`Clc1ccc(COC(Cn2ccnc2)c2ccc(Cl)cc2Cl)c(Cl)c1` (centres undefined) [Miconazole]: the myelination is -12.3 (inactive).

`CCN(CC)C(=S)SSC(=S)N(CC)CC` [Disulfiram] yielded a myelination of 148.

On to `CC(=O)N1CCN(c2ccc(OCC3COC(Cn4ccnc4)(c4ccc(Cl)cc4Cl)O3)cc2)CC1` (centres undefined) [Ketoconazole], for which the myelination is -0.358 (inactive).

For the compound `O=C1C(CC[S+]([O-])c2ccccc2)C(=O)N(c2ccccc2)N1c1ccccc1` (centres undefined) [Sulfinpyrazone], the myelination was -0.801 (inactive).

Consider `CC[C@H]1OC(=O)[C@H](C)C(=O)[C@H](C)[C@@H](O[C@@H]2O[C@H](C)C[C@H](N(C)C)[C@H]2O)[C@](C)(OC)C[C@@H](C)C(=O)[C@H](C)[C@H]2N(CCCCn3cnc(-c4cccnc4)c3)C(=O)O[C@]12C` [Telithromycin], for which the myelination was -3.78 (inactive).

`COc1ccc2cc([C@H](C)C(=O)O)ccc2c1` [Naproxen]: the myelination is -5.15 (inactive).

In the case of `C[C@@H]1C[C@H]2[C@@H]3C[C@H](F)C4=CC(=O)C(Cl)=C[C@]4(C)[C@@]3(F)[C@@H](O)C[C@]2(C)[C@@]1(O)C(=O)CO` [Halometasone hydrate], the myelination is -20.7 (inactive).

With `C=C(CC)C(=O)c1ccc(OCC(=O)O)c(Cl)c1Cl` [Ethacrynic Acid], the myelination is 32.2 (inactive).

Turning to `O=C(O)c1cccnc1` [Niacin], the myelination is 9.03 (inactive).

With `Cc1ccc(O)c([C@H](CCN(C(C)C)C(C)C)c2ccccc2)c1` [Tolterodine], the myelination was -15.9 (inactive).

On to `CS(=O)(=O)c1ccc(-c2cc(Br)sc2-c2ccc(F)cc2)cc1`, for which the myelination was 8.65 (inactive).

In the case of `O=c1c(-c2ccccc2)c1-c1ccccc1` [Diphenylcyclopropenone], the myelination is -43.4 (inactive).

In the case of `CCN(CC)CC#CCOC(=O)C(O)(c1ccccc1)C1CCCCC1` (centres undefined) [Oxybutynin], the myelination is 9.59 (inactive).

Turning to `OC(c1cc(C(F)(F)F)nc2c(C(F)(F)F)cccc12)C1CCCCN1` (centres undefined) [Mefloquine], the myelination is -11.1 (inactive).

For the compound `C=CCc1ccc(O)c(-c2ccc(O)c(CC=C)c2)c1` [Honokiol], the myelination was -2.87 (inactive).

Turning to `C[C@H]1[C@H](OC(=O)CCC(=O)O)O[C@@H]2O[C@@]3(C)CC[C@H]4[C@H](C)CC[C@@H]1[C@@]24OO3` [Artesunate], the myelination was -34.4 (inactive).

As to `CN1CCN(CCCN2c3ccccc3Sc3ccc(C(F)(F)F)cc32)CC1` [Trifluoperazine], the myelination was -80.1 (inactive).

Take `Clc1ccc2c(c1)CCc1cccnc1C2=C1CCNCC1` [Desloratadine]: the myelination was -12.9 (inactive).

As to `NC[C@H]1CC[C@H](C(=O)Oc2ccc(CCC(=O)O)cc2)CC1` [Cetraxate], the myelination was 4.64 (inactive).

As to `COC(=O)Nc1nc2cc(C(=O)c3ccc(F)cc3)ccc2[nH]1` [Flubendazole], the myelination is -24 (inactive).

For the compound `CCc1c2c(nc3ccc(OC(=O)N4CCC(N5CCCCC5)CC4)cc13)-c1cc3c(c(=O)n1C2)COC(=O)[C@]3(O)CC` [Irinotecan], the myelination was 255 (active).

For the compound `CN1[C@@H](CC(=O)c2ccccc2)CCC[C@H]1C[C@H](O)c1ccccc1` [Lobeline], the myelination was 2.9 (inactive).

Take `CN(Cc1cnc2nc(N)nc(N)c2n1)c1ccc(C(=O)N[C@@H](CCC(=O)O)C(=O)O)cc1` [Methotrexate]: the myelination is -20.4 (inactive).

With `O=C1CCc2ccc(OCCCCN3CCN(c4cccc(Cl)c4Cl)CC3)cc2N1` [Aripiprazole], the myelination was -54.9 (inactive).

Regarding `Clc1ccc(COC(Cn2ccnc2)c2ccc(Cl)cc2Cl)cc1` (centres undefined) [Econazole], the myelination was 0.139 (inactive).

As to `O=C1[C@H]2CCCC[C@H]2C(=O)N1CCCCN1CCN(c2nsc3ccccc23)CC1` [Perospirone], the myelination is -33.9 (inactive).

On to `Clc1ccc(CO/N=C(\Cn2ccnc2)c2ccc(Cl)cc2Cl)c(Cl)c1` [Oxiconazole], for which the myelination is -25.1 (inactive).
